Experimental data published in PubChem BioAssay (NCATS).
“And” between values parts separate entries of the source, which are not always exact repeats. Equal values may be shown once. Records with an inconclusive call do not appear. A structure can be active in one record and inactive in another. The source made the active and inactive calls. Unless noted, calls follow the shape of the dose curve; as a rule, active = well fitted curve in the direction sought with a large enough effect; inconclusive = small, poorly fitted or top-dose-only effect, or another doubt; inactive = no such curve, though single readings can be large; an effect the other way counts as inactive or inconclusive.

Key:
[1] = Identifying Small Molecule Inhibitors of Pancreatic Cancer Stem Cells (A278, Adherent) (AID 1259361); also: nearly all actives have a fitted effect of over 35% in size
Outline: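 Viability is scored by CellTiter-Glo luminescence 48 h after dosing, expressed as percent activity against vehicle and no-cell references. Spheroid formats rely on cells cultured 14 days in stem cell media beforehand.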

[2] = Identifying Small Molecule Inhibitors of Pancreatic Cancer Stem Cells (Panc1, Adherent) (AID 1259362); details: Potency: viability; also: potency is read from the fitted curve at half-maximal effect
Outline: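 Cytotoxicity read by CellTiter-Glo luminescence after 48 h compound exposure at 37C; percent activity scaled between DMSO-treated cells and cell-free wells. Spheroid formats used cells pre-formed 14 days in stem cell media on hydrogel.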

[3] = P-glycoprotein substrates identified in KB-8-5-11 adenocarcinoma cell line, qHTS therapeutic library screen (AID 1346987); also: nearly all actives have a fitted effect of over 65% in size; also: potency is read from the fitted curve at half-maximal effect
Outline: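 Compounds are pinned in dose-response onto KB-8-5-11 cells (500 cells/well, colchicine-free medium) and left 72 h at 37 degree C. CellTiter-Glo luminescence then yields AC50 values.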

[4] = NS1 protein of Zika virus - qHTS assay to identify small molecule inhibitors in human HEK 293 cells (AID 1347053); also: nearly all actives have a fitted effect of over 55% in size; also: potency is read from the fitted curve at half-maximal effect
Outline: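 TR-FRET signal from two anti-ZIKV NS1 antibodies quantified NS1 in HEK 293 cells 24 h after MR766 infection at MOI = 0.5; compounds were added 1 h before virus. Uninfected cells and infected cells defined the NS1 normalization range.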

[5] = qHTS of pediatric cancer cell lines to identify multiple opportunities for drug repurposing: Primary screen for A673 cells (AID 1347092); also: nearly all actives have a fitted effect of over 45% in size; also: potency is read from the fitted curve at half-maximal effect
Outline: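 A673 cells (500-1,000 cells/well) were treated 48 hours at 37 degrees C with compounds at 11-point (0.78 nM to 46 µM) or 8-point (0.59 nM to 46 µM) dilutions. Viability read by CellTiter-Glo luminescence; concentration-response curves fitted.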

[6] = qHTS of pediatric cancer cell lines to identify multiple opportunities for drug repurposing: Primary screen for SK-N-MC cells (AID 1347093); also: potency is read from the fitted curve at half-maximal effect
Outline: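 Metabolically active cells were quantified by ATP-dependent luminescence (CellTiter-Glo, 15 min at room temperature) following 48 h treatment. Cells had been plated at 500-1,000 per well and settled for 5 h beforehand.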

[7] = qHTS of pediatric cancer cell lines to identify multiple opportunities for drug repurposing: Primary screen for BT-37 cells (AID 1347094); also: potency is read from the fitted curve at half-maximal effect
Outline: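 Luminescence from CellTiter-Glo served as readout of metabolically active cells after 48 h compound exposure. Titrations: MIPE 11-point, from 0.78 nM; NPC 8-point, from 0.59 nM (final). Concentration-response curves came straight from the primary screen.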

[8] = P-glycoprotein substrates identified in KB-3-1 adenocarcinoma cell line, qHTS therapeutic library screen (AID 1346986); also: nearly all actives have a fitted effect of over 60% in size;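 also: potency is read from the fitted curve at half-maximal effect; potency is for cytotoxicity meaning loss of cell viability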
Outline: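 72 h cell-killing screen, 500 cells/well, CellTiter-Glo luminescence. Paired lines KB-3-1/KB-8-5-11; P-gp dependence checked by tariquidar co-treatment and HEK-293 MDR-19 versus empty-vector cells.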

[9] = qHTS of pediatric cancer cell lines to identify multiple opportunities for drug repurposing: Primary screen for TC32 cells (AID 1347089); also: nearly all actives have a fitted effect of over 60% in size; also: potency is read from the fitted curve at half-maximal effect
Outline: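 TC32 cells, 500-1,000/well in growth medium, compound-treated 48 h at 37 °C; viability from CellTiter-Glo luminescence. Primary screen: MIPE 11-point (0.78 nM–46 µM final), NPC 8-point (0.59 nM–46 µM final); confirmatory at 11-point dilutions.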

[10] = qHTS of pediatric cancer cell lines to identify multiple opportunities for drug repurposing: Primary screen for SJ-GBM2 cells (AID 1347091); also: potency is read from the fitted curve at half-maximal effect
Outline: (§1)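 Eight- or eleven-point concentration series, 48 h treatment at 37 degrees C in growth media; readout CellTiter-Glo luminescence. Potency and efficacy were taken from the concentration-response curves.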

[11] = qHTS of pediatric cancer cell lines to identify multiple opportunities for drug repurposing: Primary screen for DAOY cells (AID 1347090); also: nearly all actives have a fitted effect of over 55% in size; also: potency is read from the fitted curve at half-maximal effect
Outline: as §1

[12] = Identifying Small Molecule Inhibitors of Pancreatic Cancer Stem Cells (SN12C, Spheroid) (AID 1259360); details: Potency: SN12C spheroid viability; also: potency is read from the fitted curve at half-maximal effect
Outline: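 Luminescent ATP readout (CellTiter-Glo) quantifies surviving cells after a 48 h drug incubation. Normalization uses DMSO wells as no inhibition and media-only wells as full inhibition; bortezomib served as positive control.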

[13] = biological target: Atrial natriuretic peptide receptor 1 (Homo sapiens) (UniProt P16066); assay: Natriuretic polypeptide receptor (hNpr1) antagonism - Pilot screen (AID 1347049; calls by dose curve;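 also: HEK293 cells with hNpr1 and GloSensor cGMP luciferase stimulated by 0.1 nM hNppA; agonist-evoked cGMP luminescence read 20 min after hNppA addition; series mostly up to about 58 µM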)
Atrial natriuretic peptide receptor 1 (Homo sapiens), sequence (P16066 whole entry, looked up): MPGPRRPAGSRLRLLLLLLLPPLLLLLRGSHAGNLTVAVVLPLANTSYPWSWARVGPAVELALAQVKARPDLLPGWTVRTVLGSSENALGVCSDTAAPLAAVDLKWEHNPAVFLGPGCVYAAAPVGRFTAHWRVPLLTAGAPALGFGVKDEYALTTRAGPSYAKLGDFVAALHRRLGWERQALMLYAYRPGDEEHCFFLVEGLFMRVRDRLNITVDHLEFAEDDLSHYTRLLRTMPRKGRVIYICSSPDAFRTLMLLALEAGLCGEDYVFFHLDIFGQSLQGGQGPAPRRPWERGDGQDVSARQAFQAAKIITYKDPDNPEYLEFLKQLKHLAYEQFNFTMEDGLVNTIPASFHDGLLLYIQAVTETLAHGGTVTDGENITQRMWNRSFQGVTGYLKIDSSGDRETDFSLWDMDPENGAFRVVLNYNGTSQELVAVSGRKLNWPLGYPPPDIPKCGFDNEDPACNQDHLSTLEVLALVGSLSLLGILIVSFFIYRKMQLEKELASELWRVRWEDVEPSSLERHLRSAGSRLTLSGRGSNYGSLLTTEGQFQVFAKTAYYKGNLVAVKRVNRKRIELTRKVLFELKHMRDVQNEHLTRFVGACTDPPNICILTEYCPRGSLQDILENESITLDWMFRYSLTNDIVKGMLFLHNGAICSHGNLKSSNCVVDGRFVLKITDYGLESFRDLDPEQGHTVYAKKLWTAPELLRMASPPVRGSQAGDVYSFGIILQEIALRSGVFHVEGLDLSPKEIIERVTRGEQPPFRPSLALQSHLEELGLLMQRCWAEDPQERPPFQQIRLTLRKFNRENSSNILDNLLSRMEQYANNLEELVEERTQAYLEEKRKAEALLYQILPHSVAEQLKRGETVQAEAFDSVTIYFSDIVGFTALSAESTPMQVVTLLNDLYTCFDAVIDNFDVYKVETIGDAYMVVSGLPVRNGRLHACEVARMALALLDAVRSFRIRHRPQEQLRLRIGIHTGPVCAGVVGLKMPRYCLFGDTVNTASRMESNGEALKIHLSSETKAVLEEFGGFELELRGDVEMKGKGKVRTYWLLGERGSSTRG
Outline: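 Cells expressing receptor plus cGMP biosensor are seeded and incubated overnight at 37C, then loaded with GloSensor reagent (2% final) at room temperature for 2 h. Library compounds go on for 30 min. A pre-read precedes agonist (hNppA, 0.1 nM final) and a 20-min readout.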

[14] = biological target: Atrial natriuretic peptide receptor 2 (Homo sapiens) (UniProt P20594); assay: Natriuretic polypeptide receptor (hNpr2) antagonism - Pilot subtype selectivity assay (AID 1347050; calls by dose curve)
Atrial natriuretic peptide receptor 2 (Homo sapiens), sequence (P20594 whole entry, looked up): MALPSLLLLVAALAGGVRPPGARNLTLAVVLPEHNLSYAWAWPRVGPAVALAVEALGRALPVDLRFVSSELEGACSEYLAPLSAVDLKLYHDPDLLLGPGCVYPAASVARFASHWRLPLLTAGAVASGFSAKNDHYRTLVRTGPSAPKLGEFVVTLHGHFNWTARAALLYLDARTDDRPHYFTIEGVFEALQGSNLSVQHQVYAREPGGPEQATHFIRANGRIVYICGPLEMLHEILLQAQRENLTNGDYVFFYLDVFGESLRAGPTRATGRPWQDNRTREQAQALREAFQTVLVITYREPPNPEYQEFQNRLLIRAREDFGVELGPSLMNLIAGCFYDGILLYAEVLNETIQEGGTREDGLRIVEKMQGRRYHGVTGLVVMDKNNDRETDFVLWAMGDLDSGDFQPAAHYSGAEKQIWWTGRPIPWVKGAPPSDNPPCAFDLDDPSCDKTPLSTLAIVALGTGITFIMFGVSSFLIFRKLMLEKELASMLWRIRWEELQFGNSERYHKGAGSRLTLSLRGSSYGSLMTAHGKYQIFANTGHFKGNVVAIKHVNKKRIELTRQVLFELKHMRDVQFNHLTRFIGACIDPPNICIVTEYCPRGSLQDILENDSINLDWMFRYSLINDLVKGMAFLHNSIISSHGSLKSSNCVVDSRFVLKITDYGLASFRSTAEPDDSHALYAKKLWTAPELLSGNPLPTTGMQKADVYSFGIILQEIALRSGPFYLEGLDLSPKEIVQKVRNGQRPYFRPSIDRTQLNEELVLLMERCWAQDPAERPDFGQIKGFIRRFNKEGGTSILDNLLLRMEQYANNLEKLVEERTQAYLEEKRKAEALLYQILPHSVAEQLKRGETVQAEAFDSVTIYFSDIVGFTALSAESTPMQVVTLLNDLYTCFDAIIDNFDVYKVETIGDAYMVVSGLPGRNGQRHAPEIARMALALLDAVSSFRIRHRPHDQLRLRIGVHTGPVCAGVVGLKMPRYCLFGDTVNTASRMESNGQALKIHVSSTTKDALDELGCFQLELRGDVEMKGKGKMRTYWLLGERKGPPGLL
Outline: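 Read-out: GloSensor luminescence (CCD imager), baseline vs post-stimulation. HEK293 cells expressing hNpr2; compounds pre-incubated 30-50 min at ambient temperature; hNppC 1 nM final, 20 min.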

Nc1nccc(Oc2ccc(NC(=O)c3c[nH]cc(-c4ccc(F)cc4)c3=O)cc2F)c1Cl
inactive: Potency [2] | Potency [4]
active: IC50 (viability decrease) [1] 23.5 µM | Potency [3] 23.5 µM and 16.4 µM | Potency [5] 5.9 µM | Potency [6] 2.35 µM | Potency [7] 2.17 µM

O=C(NCCCNc1nc(Nc2cccc(NC(=O)N3CCCC3)c2)ncc1I)c1cccs1
active: IC50 (viability decrease) [1] 6.62 µM and 14.8 µM | Potency [2] 11.8 µM and 16.6 µM | Potency [8] 11.6 µM | Potency [3] 16.6 µM | Potency [9] 2.62 µM | Potency [10] 2.96 µM | Potency [5] 7.43 µM | Potency [6] 1.32 µM | Potency [7] 24.3 µM

Fc1cc(-c2cccc3ncc(-c4cnn(C5CCNCC5)c4)nc23)cc(F)c1CN1CCOCC1
active: IC50 (viability decrease) [1] 20.9 µM | Potency [3] 20.9 µM and 20.6 µM | Potency [4] 20.9 µM | Potency [5] 18.7 µM | Potency [6] 14.8 µM | Potency [7] 24.3 µM

O=C(O)c1ccc2c(c1)nc(Nc1cccc(Cl)c1)c1ccncc12
inactive: Potency [9]
inactive and 14.6 µM (active): Potency [3]
active: IC50 (viability decrease) [1] 16.6 µM | Potency [8] 5.8 µM | Potency [11] 4.69 µM | Potency [5] 4.69 µM | Potency [6] 0.935 µM | Potency [7] 7.69 µM

CC(C)[C@H](C(=O)Nc1ccc(C(=O)NO)cc1)c1ccccc1
active: IC50 (viability decrease) [1] 0.833 µM | Potency [2] 418 nM | Potency [3] 1.48 µM | Potency [9] 3.3 µM | Potency [11] 1.87 µM | Potency [10] 0.59 µM | Potency [5] 1.18 µM | Potency [6] 0.469 µM | Potency [7] 2.17 µM

CC(C)=CCCC(C)=CCCC(C)=CCSc1ccccc1C(=O)O
inactive: Potency [12]
active: Potency [10] 0.833 µM | Potency [5] 5.9 µM | Potency [6] 0.743 µM | Potency [7] 7.69 µM

Nc1ccc(C(=O)c2cc3c(ccc4ccccc43)[nH]2)cc1
inactive: Potency [12]
active: Potency [2] 2960 nM | Potency [3] 1.18 µM | Potency [4] 18.7 µM | Potency [9] 7.39 µM | Potency [10] 2.35 µM | Potency [5] 2.96 µM | Potency [6] 2.09 µM | Potency [7] 7.69 µM

COc1ccc2c(c1)CC[C@@H](CN(C)CC(=O)O)[C@H]2c1ccccc1
1.66 µM (active) and inactive: Potency [3]
inactive: Potency [12]
active: Potency [9] 3.7 µM | Potency [10] 1.18 µM | Potency [5] 1.87 µM | Potency [6] 1.18 µM | Potency [7] 6.11 µM

N#CCNC(=O)c1ccc(-c2ccnc(Nc3ccc(N4CCOCC4)cc3)n2)cc1
active: IC50 (viability decrease) [1] 13.2 µM | Potency [8] 3.66 µM | Potency [3] 8.33 µM and 5.8 µM | Potency [11] 14.8 µM | Potency [10] 13.2 µM | Potency [5] 7.43 µM | Potency [6] 4.69 µM | Potency [7] 21.7 µM

CC[C@H](CO)Nc1nc(NCc2ccccc2)c2ncn(C(C)C)c2n1
active: IC50 (viability decrease) [1] 18.7 µM | Potency [3] 18.7 µM | Potency [11] 23.5 µM | Potency [5] 18.7 µM | Potency [7] 27.3 µM
inactive: Potency [13] | outcome [14] | Potency [4] | Potency [9]

Cc1cn(-c2cc(NC(=O)c3ccc(C)c(Nc4nccc(-c5cccnc5)n4)c3)cc(C(F)(F)F)c2)cn1
active: Potency [10] 18.7 µM
inactive: Potency [12] | Potency [9] | Potency [11] | Potency [5] | Potency [6] | Potency [7]

N#Cc1c(O)c2c(-c3ccc(-c4ccccc4O)cc3)csc2[nH]c1=O
inactive: IC50 (viability decrease) [1] | Potency [2] | Potency [8] | Potency [4] | Potency [9] | Potency [11] | Potency [10] | Potency [5] | Potency [6] | Potency [7]

O=C(C=Cc1c(C(=O)O)[nH]c2cc(Cl)cc(Cl)c12)Nc1ccccc1
inactive: Potency [12] | Potency [2] | Potency [3] | Potency [4] | Potency [11] | Potency [10] | Potency [5] | Potency [7]

C=C1C(=CC=C2CCCC3(C)[C@@H]([C@H](C)C=CC=CC(O)(CC)CC)CC[C@@H]23)C[C@@H](O)C[C@@H]1O (stereo partly specified)
inactive: Potency [8] | Potency [3] | Potency [4] | Potency [9]
active: Potency [12] 18.7 µM | Potency [10] 20.9 µM | Potency [5] 18.7 µM | Potency [6] 6.62 µM

COc1cc(C(C)C)c2c(c1)S(=O)(=O)N(COc1cc(=O)n3cccc(OCCN4CCCCC4)c3n1)C2=O
active: Potency [10] 26.4 µM | Potency [5] 7.43 µM | Potency [6] 3.72 µM
inactive: Potency [12] | Potency [8] | Potency [3]

Cc1cnc(-c2cnc(NCCNc3ccc(C#N)cn3)nc2-c2ccc(Cl)cc2Cl)[nH]1
inactive: Potency [12] | Potency [3] | Potency [4] | Potency [9] | Potency [7]
active: Potency [11] 14.8 µM | Potency [5] 1.87 µM | Potency [6] 0.105 µM

CC(C)c1ccccc1Cc1cc(C(=O)Nc2ccc(S(=O)(=O)c3ccccc3C(C)(C)C)cc2)c(O)c(O)c1O
active: Potency [3] 9.35 µM | Potency [11] 29.6 µM | Potency [10] 2.96 µM | Potency [5] 18.7 µM | Potency [7] 24.3 µM
inactive: Potency [12] | Potency [9]
